Bioassay records (PubChem)
A selection: hits, their analogues and other compounds. The true share with any hit is near 27%.
CYP2C19 activ: activators of human cytochrome P450 2C19; recombinant CYP2C19, luciferin-H EGE luminescence; active compounds read high; 0 = fully inhibited enzyme, 1 = untreated enzyme; 96,000 tested, under 10 active; activation factor at 5 µM;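 active = activation factor of at least 2 at 5 µM in the primary screen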
Target sequence (P33261 whole entry, looked up): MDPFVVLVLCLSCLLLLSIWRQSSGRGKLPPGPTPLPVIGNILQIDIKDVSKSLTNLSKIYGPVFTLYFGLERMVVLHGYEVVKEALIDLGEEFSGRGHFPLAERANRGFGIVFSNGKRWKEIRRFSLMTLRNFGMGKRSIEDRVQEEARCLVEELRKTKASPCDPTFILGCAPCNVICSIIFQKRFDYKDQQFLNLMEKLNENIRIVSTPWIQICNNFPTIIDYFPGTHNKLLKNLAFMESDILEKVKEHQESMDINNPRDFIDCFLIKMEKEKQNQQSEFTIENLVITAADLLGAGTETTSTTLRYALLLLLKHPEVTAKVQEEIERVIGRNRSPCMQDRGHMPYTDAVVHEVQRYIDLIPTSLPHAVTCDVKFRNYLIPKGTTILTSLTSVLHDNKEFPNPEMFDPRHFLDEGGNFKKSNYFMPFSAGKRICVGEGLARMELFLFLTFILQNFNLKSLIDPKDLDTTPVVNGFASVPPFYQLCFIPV
CYP2C9 inh: inhibitors of human CYP2C9. P11712. CYP2C9 Supersomes, luciferin-H conversion, luminescence. inhibition, % at 5 µM. 96,000 tested, 20% active. AID 777;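 active = blocking of liver enzyme CYP2C9 beyond about 50% at 5 µM, limit read from the data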
Cav32 inh: inhibitors of human Cav3.2 T-type calcium channel. 100,000 tested, 4% active. Cav3.2-expressing cells, Fluo-4 calcium fluorescence FDSS; active compounds read low. O95180. AID 449739. B-score at 10 µM;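 active = single-dose well whose peak fluorescence ratio is a statistical outlier from its plate by either plate-standardised score or position-corrected B-score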
CYP2C9 act: CYP2C9 (human) activation; 96,000 tested, 1.4% active; recombinant CYP2C9, luciferin-H conversion, luminescence; active compounds read high; factor 1 = untreated enzyme, 0 = blocked; activation factor at 5 µM; AID 1024; P11712;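 active = activation factor of 2 or more for CYP2C9 at a 5 µM dose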
CYP2C19 inhib: blocks human cytochrome P450 2C19. P33261. CYP2C19 Supersomes, luciferin-H EGE luminescence, 30 min. inhibition, % at 5 µM. 96,000 tested, 21% active;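 active = CYP2C19 inhibition above a set limit at 5 µM in the primary screen, cut at about 50% in these data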
PTK2B oligo ant: Pyk2 (human) oligomerization antagonism | Q14289 | Q293 cells, Pyk2 FERM NanoBiT luminescence; active compounds read low | z-score (the deposit names both 25 µM and 10 µM) | 99,000 tested, 0.83% active | AID 1347419;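 active = Z-score of -3 or lower, scaled per plate to the spread of control and sample wells; inactive = z-score above -3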;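 also: negative z-score means lost luminescence so less FERM oligomerization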
A number is an active result; n = inactive; x = not tested or not shown.

SMILES	CYP2C19 activ	CYP2C9 inh	Cav32 inh	CYP2C9 act	CYP2C19 inhib	PTK2B oligo ant
Cc1nn(C)c(Oc2ccccc2)c1CCNS(=O)(=O)c1ccccc1	n	n	n	n	91.9	n
CCOC(=O)c1c(NC(=O)CSc2nnc3c(n2)[nH]c2ccc(F)cc23)sc(C(C)=O)c1C	n	75.7	n	n	64.0	n
Cc1c(C(=O)Nc2ccccc2N2CCOCC2)sc2nc3n(c(=O)c12)CCC3	n	n	x	n	n	x
N/C(=N\c1nc2c(c(=O)[nH]1)CCCC2)Nc1ccccc1	n	n	n	n	n	n
Cc1c(Cl)c([N+](=O)[O-])nn1CCCC(=O)Nc1sc2c(c1C#N)CCC2	n	n	x	n	n	n
CCCC[C@@H]1CNC(=O)C(=O)N1CC(C)(C)C	x	x	n	x	x	x
COc1ccc(-n2c(O)c(/C=N/n3cnnc3)c3ccccc3c2=O)cc1	n	74.8	n	n	n	n
N#Cc1c(Nc2ccccc2)c(C=NCCN2CCOCC2)c[nH]c1=O	n	n	n	n	73	n
Cc1nc(N2CCN(C(c3ccccc3)c3ccccc3)CC2)nc2c1C(=O)CCC2	n	n	x	n	n	x
COc1ccc(CN(CC(=O)NCC2CCCO2)C(=O)CNS(=O)(=O)c2ccc(C)cc2)cc1 (configuration not stated)	x	x	n	x	x	n
Cc1cc(C)n(-c2nnc(C)n2/N=C/c2cc(Br)ccc2OCc2ccccc2)n1	n	n	-6.9	n	n	n
Cc1ccc(OCC(=O)N2CCN(C(=O)CCC3CCCC3)CC2)cc1	n	56	n	n	56	n
COCCNS(=O)(=O)c1ccc(-c2ccc(S(=O)(=O)NCCOC)cc2)cc1	x	x	x	x	x	n
Clc1cccc(Cl)c1-c1nnc2cccc(Cl)n12	x	x	n	x	x	n
Cc1ccnc(NC(=O)c2ccc(COc3ccc(Cl)cc3)o2)c1	n	n	n	n	n	n
Cc1ccc(CSc2nc3sc(C)c(C)c3c(=O)n2Cc2ccco2)cc1	n	n	n	n	n	n
CC(=O)c1c(C)[nH]c(C(=O)Nc2ccc(C)c(C)c2)c1C	n	65	n	n	n	n
Cc1c(C(=O)N2CCN(c3ccccn3)CC2)sc2ncnc(N3CCOCC3)c12	n	58	n	n	n	n
CC(NC(=O)c1cc2ccccc2o1)c1cccs1 (configuration not stated)	n	69	n	n	82	n
COc1ccc(C2C(C(=O)Nc3ccc4c(c3)OCCO4)c3ccccc3C(=O)N2C)cc1 (configuration not stated)	n	n	n	n	n	n
CCC(=O)Nc1nc(-c2ccc3c(c2)OCCO3)cs1	n	n	n	n	n	x
COCCOC(=O)C1=C(C)NC2=C(C(=O)CC(C)(C)C2)C1c1ccc2c(c1)OCO2 (configuration not stated)	n	82	n	n	90	n
Cc1ccc(OCC(=O)Nc2ccc(F)cc2)cc1	n	n	n	n	57	n
O=C(Cc1coc(-c2ccc(F)cc2)n1)Nc1ccccc1	n	61	n	n	86	n
COC(=O)COc1ccc(S(=O)(=O)Nc2ccc3c(c2)OCO3)cc1Cl	n	70	n	n	98	n
SMILES	CYP2C19 activ	CYP2C9 inh	Cav32 inh	CYP2C9 act	CYP2C19 inhib	PTK2B oligo ant
O=C(CCn1c(=O)oc2ccccc21)N1CCCCCC1	x	x	n	x	x	n
O=C(CCC(=O)c1cccs1)NCc1ccc(F)cc1	n	n	n	n	72	n
O=C(CSc1nnc(-c2ccccc2Br)o1)Nc1cccc2ccccc12	n	n	n	n	n	n
CCCCc1c(O)nc(SCC(=O)Nc2ccc3c(c2)CCC3)[nH]c1=O	n	n	-5.7	n	n	n
COC(=O)c1ccc(C)c(NC(=O)CCSc2ccc(Cl)cc2)c1	n	n	x	n	n	n
COc1ccc(S(=O)(=O)n2nc(-c3ccc(Cl)cc3)cc2N)cc1OC	n	80	n	n	83	x
COCCN1C(=O)C(O)=C(C(=O)c2ccco2)C1c1cccc(Oc2ccccc2)c1 (configuration not stated)	n	n	-3.8	n	n	n
CC(C)CC(C(=O)Oc1ccc2c3c(c(=O)oc2c1)CCC3)N1C(=O)c2ccccc2C1=O (configuration not stated)	n	n	x	n	n	n
